PubChem BioAssay (NCI)
This is part of a sample that, as a whole, favours compounds with a hit. Of some 79,000 tested, about 15% had one in any assay. Rule as the data show it: active = growth inhibition above about 70%; inactive = the rest.

How the values were obtained:
[1] = NCI Yeast Anticancer Drug Screen. Data for the rad50 strain (AID 155);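 also: 0% = growth of vehicle-only cultures of the same strain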; details: S. cerevisiae rad50 strain growth inhibition; at 50.0 µM; active compounds read high
In short: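 Inhibition values express reduced yeast growth in compound-treated cultures relative to vehicle-treated controls.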

[2] = NCI Yeast Anticancer Drug Screen. Data for the mec2-1 strain (AID 157); details: S. cerevisiae mec2-1 strain, at 50.0 µM, active compounds read high
In short: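 Mutant yeast (mec2-1) grown with compound; growth inhibition relative to vehicle control reported.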

[3] = NCI Yeast Anticancer Drug Screen. Data for the sgs1 mgt1 strain (AID 161);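 also: 0% = growth of cultures given vehicle only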; details: S. cerevisiae sgs1 mgt1 strain, at 50.0 µM, active compounds read high
In short: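 This yeast growth screen uses a strain with defined DNA-repair lesions; compound-treated growth is compared with vehicle-treated growth.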

[4] = NCI Yeast Anticancer Drug Screen. Data for the cln2 rad14 strain (AID 165);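 also: 0% = growth equal to vehicle treated cultures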; details: S. cerevisiae cln2 rad14 strain, at 50.0 µM, active compounds read high
In short: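 Readout is yeast growth inhibition versus vehicle-treated controls, using a strain with cln2 and rad14 alterations exposed to compound.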

[5] = NCI Yeast Anticancer Drug Screen. Data for the bub3 strain (AID 167); details: S. cerevisiae bub3 mutant strain, at 50.0 µM, active compounds read high
In short: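 Steps: expose the mutant yeast strain to compound; grow alongside vehicle-treated cultures; measure growth; express inhibition against the vehicle cultures.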

[6] = NCI Yeast Anticancer Drug Screen. Data for the mlh1 rad18 strain (AID 175); details: S. cerevisiae mlh1 rad18 strain growth inhibition; at 50.0 µM; active compounds read high
In short: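 Genetically defined yeast (DNA repair-deficient) exposed to compounds; growth inhibition determined relative to vehicle.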

Measured: growth inhibition

COc1ccc2nc3cc(Cl)ccc3c(C=O)c2c1
inactive: [1] -0.15% | [2] 7.65% | [3] 5.75% | [4] -35.8% | [5] -4.3% | [6] -2.25%

CCOC(=O)C(SC(Cl)(S(=O)(=O)c1ccccc1)S(=O)(=O)c1ccccc1)C(=O)OCC
inactive: [1] 2.1% | [2] 10.1% | [3] -4.75% | [4] -8.75% | [5] -13% | [6] -14.6%

CCCCCCCCCCCCCCCCCC(=O)Nc1nc(N)nc(N)n1
inactive: [1] 11.1% | [2] 15.1% | [3] 3.6% | [4] 18.6% | [5] -5.15% | [6] 6.15%

O=[n+]1c(-c2ccccc2)c(-c2ccccc2)n([O-])c2cc3ccccc3cc21
inactive: [1] 28.7% | [2] 3.65% | [3] 12.2% | [4] -24.6% | [5] 6.05% | [6] 26.4%

O=C(NCCO)[C@H](O)[C@@H](O)[C@H](O)[C@H](O)CO
inactive: [1] 7.1% | [2] -2% | [3] -3.7% | [4] 16.1% | [5] 14.9% | [6] 15.2%

O=S(O)CCCCCSSCCCCSSCCCCCS(=O)O
inactive: [1] 7.6% | [2] -0.15% | [3] 11.5% | [4] 10.3% | [5] 12.8% | [6] 27.4%

CCC(C)Nc1ccc(NS(=O)(=O)CCl)cc1 (stereo not given)
inactive: [1] 54% | [2] 6.3% | [3] 13.3% | [4] 4.25% | [5] 6.6% | [6] 8.9%

C=COCCC(C(=O)OCC)C(=O)OCC
inactive: [1] 13.5% | [2] 26.5% | [3] 17.8% | [4] 4.2% | [5] 40.6% | [6] 13.1%

CNC(CCCC1CCCCC1)C(=O)O (stereo not given)
inactive: [1] -2.85% | [2] 5.7% | [3] -0.15% | [4] 11.4% | [5] 12.8% | [6] -7.35%

COC(=O)CCN(C)c1ccccc1
inactive: [1] -4.7% | [2] -0.55% | [3] -3.75% | [4] -8.15% | [5] 3.65% | [6] -7.5%

Nc1cccc(C(F)(F)F)c1
inactive: [1] -20.8% | [2] 0.25% | [3] -16.3% | [4] -58.5% | [5] 18.4% | [6] -0.05%

C/C(=N/Nc1ccc([N+](=O)[O-])cc1[N+](=O)[O-])C1CC2CCC1C2 (stereo not given)
inactive: [1] -17.4% | [2] 2.05% | [3] 2.1% | [4] -4.3% | [5] 3% | [6] -16.6%

OCCCCC(c1ccc(O)cc1)c1ccc(O)cc1
inactive: [1] 17% | [2] -52.3% | [3] 8.8% | [4] 25.1% | [5] -18.9% | [6] -14.7%

C/C=C/C[P+](Cc1ccccc1)(c1ccccc1)c1ccccc1
inactive: [1] 59.6% | [2] 14.9% | [3] 26.2% | [4] -32.1% | [5] 24.6% | [6] 14.3%

CC(=O)c1ccc2c(c1)-c1ccc(C(C)=O)cc1-2
inactive: [1] -11.9% | [2] -0.7% | [3] -14.4% | [4] -11% | [5] -10.8% | [6] -7.6%

COC(=O)C(CC(=O)[C@H]1CC[C@H]2[C@@H]3CC=C4C[C@@H](OC(C)=O)CC[C@]4(C)[C@H]3CC[C@]12C)OC (stereo not given in full)
inactive: [1] 11.8% | [2] 8.6% | [3] 15.2% | [4] 2.45% | [5] -22.4% | [6] 9%

N#CC(N)c1ccc(OCCCCCCCCCCOc2ccc(C(N)C#N)cc2)cc1 (stereo not given)
inactive: [1] 1.5% | [2] 2.65% | [3] -27.2% | [4] -7.8% | [5] -17.4% | [6] -20.8%

Cc1cc(C)n(C2OC(CO)C(O)C(O)C2O)c(=S)c1C#N (stereo not given)
inactive: [1] 21.1% | [2] 14.8% | [3] 29.6% | [4] 5.4% | [5] 8.4% | [6] 35.4%

CC(=N/O)/C(C)=C/c1ccccc1
inactive: [1] 10.1% | [2] 7.3% | [3] 1.4% | [4] 8.4% | [5] 6.25% | [6] 2.7%

COc1cc(/C=C(\C#N)c2ccccc2)cc(OC)c1
inactive: [1] 43.8% | [2] -13.5% | [3] -9.6% | [4] -9.8% | [5] 17.4% | [6] -28.9%
